# Test results: PubChem BioAssay AID449728 (The Scripps Research Institute Molecular Screening Center, 2010)
# Where “and” joins values, the source holds several entries; their conditions need not be identical. Equal values may be shown once. Out of some 330,000 compounds screened, about 900 (0.27%) were called active. The sample holds actives, similar compounds and a random draw of the others, so the mix is not that of the screen.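 How the source made its calls: active means inhibition above the campaign's mean inhibition across all tested compounds plus 3 SD (cut at about 9.9% in these data); inactive means the rest.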 The source holds several records for some structures; these can differ, active in one and inactive in another.
# Test: E. coli V3065 growth inhibition, primary screen, counter-screen for AddAB inhibitor project, absorbance, OD600 (AID 449728);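 further: uninfected addAB+ strain grown without phage in ampicillin broth; 0% = DMSO wells and 100% = ciprofloxacin 0.95 µg/ml wells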
# Conditions: 18 h, at 11.9 µM, stronger effect = higher value
row,SMILES,inhibition
1,COc1cc(NC(=S)NCc2ccco2)c(OC)cc1Cl,-0.7% (inactive)
2,COc1ccc(CC(=O)Nc2c(C(N)=O)oc3ccccc23)cc1,-1.77% (inactive)
3,O=S(=O)(c1ccc(Br)cc1)n1ccc2ccccc21,0.82% (inactive)
4,CN(Cc1ccco1)S(=O)(=O)c1nnc(NC(=O)c2ccccc2)s1,0% (inactive)
5,CCOC(=O)c1nnn2c1nc(N1CCN(c3ccccc3)CC1)c1ccccc12,1.28% (inactive)
6,CCc1c(C)nc2ncnn2c1N1CCC(C(=O)NCc2ccc3c(c2)OCO3)CC1,-1.08% (inactive)
7,CC(C)[C@H](NC(=O)c1ccc(F)cc1)C(=O)OCC(=O)NC(=O)c1cccn1C,-1.29% (inactive)
8,CCc1ccccc1NC(=O)CN(c1ccc(OC)cc1OC)S(=O)(=O)c1ccccc1[N+](=O)[O-],-0.37% (inactive)
9,CCCCCCCCCCCC(=O)O,-2.17% (inactive)
10,O=C1c2ccccc2C(=O)N1CCC(O)C[N+](=O)[O-] (stereo not drawn),3.02% (inactive)
11,CO/N=C(\C(=O)N[C@@H]1C(=O)N2C(C(=O)O)=C(COC(C)=O)CS[C@H]12)c1csc(N)n1 (stereo in doubt),98.5% (active) and 97.8% (active) and -0.69% (inactive)
12,Cc1nn2c3cc(N4CCOCC4)ccc3nc2c2ccccc12,0.55% (inactive)
13,C=CC1=C(C(=O)O)N2C(=O)[C@@H](NC(=O)/C(=N\OCC(=O)O)c3csc(N)n3)[C@H]2SC1,97.5% (active)
14,C=CCN(Cc1nc(-c2cc(OC)c3c(c2)OCO3)oc1C)C1CCS(=O)(=O)C1 (stereo not drawn),-0.09% (inactive)
15,CCOc1cccc(/C=N/NC(=S)NCCN2CCOCC2)c1O,0.34% (inactive)
16,COC(=O)c1cc(N2CCNCC2)nc2ccccc12,0.59% (inactive)
17,CN1CCN(c2cc3c(cc2F)c(=O)c(C(=O)O)cn3CCF)CC1,100% (active)
18,O=C(NCC1CCCO1)C(C(=O)c1ccccc1)n1cc(Cl)ccc1=O (stereo not drawn),96.6% (active)
19,CCN1/C(=C\c2ccc3ccccc3[n+]2CC)Sc2cc(C)ccc21,15% (active)
20,CC(=O)NC(=S)Nc1ccc(NC(=S)NC(=O)c2ccc([N+](=O)[O-])cc2)cc1,-0.16% (inactive)

row,SMILES,inhibition
1,Cc1c(C=O)c2ccccc2n1CC(=O)O,2.1% (inactive)
2,COc1cc(OC)c2c(c1)OC(=O)CC2c1cc(OC)c(OC)c(OC)c1 (stereo not drawn),2.5% (inactive)
3,O=C(CN1CCN(c2ccccn2)CC1)Nc1ccc(Br)cc1,2.27% (inactive)
4,C#CCSc1nnc(-c2sc3ccccc3c2Cl)o1,2.18% (inactive)
5,CCn1c(=O)c([N+](=O)[O-])c(NCc2ccc3c(c2)OCO3)c2ccccc21,0.41% (inactive)
6,CN(C)[C@@H]1C(=O)C(C(N)=O)=C(O)[C@@]2(O)C(=O)C3=C(O)c4c(O)ccc(Cl)c4[C@@H](O)[C@H]3C[C@@H]12,102% (active)
7,CCOC(=O)N1CCN(Cc2nc3cc(NC(=O)CC)ccc3n2CC)CC1,-0.18% (inactive)
8,O=C(/C=C/c1ccc([N+](=O)[O-])o1)NNC(=O)c1ccc(F)cc1,97.9% (active)
9,O=[N+]([O-])c1ccc(N=Cc2c(O)ccc3ccccc23)cc1,25% (active)
10,O=C(Nc1ccc(Br)cn1)c1ccc([N+](=O)[O-])cc1Cl,2.77% (inactive)
11,O=C(Nc1cccnc1Cl)c1cc(-c2ccccc2O)on1,-1.11% (inactive)
12,C=CCNC(=O)c1csc(-c2ccccc2)n1,-0.67% (inactive)
13,CCC1C(=O)NCCN1C(=O)c1ccc2nc(Cc3ccc(OC)cc3)oc2c1 (stereo not drawn),-0.08% (inactive)
14,COc1cc(Cl)c(C)cc1NC(=O)COC(=O)c1cc(SC)ccc1Cl,-0.93% (inactive)
15,COCCCNC(=O)C1CCC(CNS(=O)(=O)c2ccc(OC)cc2)CC1 (stereo not drawn),-1.01% (inactive)
16,CC(C)(C)NC(=O)COC(=O)c1cc(Cl)ccc1[N+](=O)[O-],16% (active)
17,CC1CCCC(NC(=O)c2cc(S(=O)(=O)N3CCCCC3)ccc2Cl)C1C (stereo not drawn),-1.24% (inactive)
18,CCOc1ccc(OCCSc2nc3ccccc3n2CC(=O)O)cc1,-0.94% (inactive)
19,O=C(CSc1ccc(-c2ccccc2)nn1)NCC1CCCO1 (stereo not drawn),0.59% (inactive)
20,CCn1cc(C(=O)NCCC(=O)NCCO)c(=O)c2cc3c(cc21)OCO3,1.2% (inactive)

row,SMILES,inhibition
1,COc1ccc2oc(=N)c(C(=O)Nc3ccc(Br)cc3)cc2c1,-1.46% (inactive)
2,O=C1c2ccccc2NC(c2ccc(-c3cccc(Cl)c3)o2)N1O (stereo not drawn),19.2% (active)
3,O=C(NCc1ccccn1)Nc1ccc(Cl)cc1,-3.41% (inactive)
4,Cc1cc(C)cc(C(=O)NC2C(=O)N3C(C(=O)O)=C(CSc4nnc(C)s4)CSC23)c1 (stereo not drawn),-0.85% (inactive)
5,O=C(O)c1cccc(NC(=S)N/N=C/c2c[nH]c3ccccc23)c1,0.08% (inactive)
6,CS(=O)(=O)N(CC(=O)Nc1ccc(Cl)c(Cl)c1)C1CCCCC1,0.42% (inactive)
7,Oc1ccc(Br)cc1/C=N/Nc1ccccn1,9.57% (inactive)
8,O=C(NNC(=O)c1cc(S(=O)(=O)N2CCCCC2)ccc1Cl)c1ccccc1O,10.3% (active)
9,CCCc1nnc(SCC(=O)Nc2ccc(C(=O)OCC)cc2)o1,-1.1% (inactive)
10,COC(=O)N/N=C/c1cn(CCCOc2ccc(C)cc2)c2ccccc12,-2.32% (inactive)
11,Brc1ccc(/C=N/N2CCN(C3c4ccccc4-c4ccccc43)CC2)s1,0.91% (inactive)
12,Cc1ccc(NC(=O)C(C)OC(=O)Cc2c[nH]c3ccccc23)cc1S(=O)(=O)N1CCOCC1 (stereo not drawn),-2.87% (inactive)
13,O=C(NNC(=O)C1CCCC1)c1ccc(F)cc1,-1.97% (inactive)
14,COc1ccc(C(=O)/C=C/c2cccnc2)c(OC)c1,-1.21% (inactive)
15,CSc1cc(C)[nH]c(=O)n1,-2.18% (inactive)
16,O=C(NCc1ccncc1)C(=O)NCc1ccco1,-0.95% (inactive)
17,COCCn1c(SCC(=O)Nc2cc(OC)ccc2OC)nc2c(c1=O)SC(C)C2 (stereo not drawn),-0.66% (inactive)
18,O=S(=O)(Nc1ccc(-n2cnnn2)cc1)c1ccc(Cl)cc1,1.06% (inactive)
